Data taken from the supplement of paper PMC10849652.
Targets with a hit are over-represented here; the source holds about 7,900 in all. About 0.6% of all pairs of compound and target were hits. Unmarked numbers belong to inactive results.

Tests used:
Experiment in all cases: log2 fold change, soluble protein after heating vs DMSO (PISA); higher = thermal stabilisation; K562 cells, 10 uM, 30 min; active = over 0.2 and 3.5 SD of the protein, either way, in both replicates (recomputed)
[1] = compound: CC1=C(C=C(C=C1)NC(=O)C2=CC(=CC=C2)C(C)(C)C#N)NC3=CC4=C(C=C3)N=CN(C4=O)C
Summary of the method: (§1)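 K562 cells at 2×10^6 cells/mL were treated with 10 μM compound for 30 min. Aliquots were heated for 3 min across 48°C-58°C, pooled, and extracted in PBS with 0.5% NP-40 at 4°C; soluble protein was the supernatant after 21,000xg for 90 min. Soluble protein was quantified by TMTpro 16plex LC-MS/MS with channel sums equalised, and reported as log2 fold change in thermal stability against DMSO controls, with values from duplicates.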

[2] = compound: CC1=C(C=C(C=C1)NC(=O)C2=CC(=CC=C2)N(C)C)NC(=O)C3=CC=C(C=C3)O
Summary of the method: as §1

[3] = compound: CC1=CC=C(C=C1)SC2=C3C=C(SC3=CN=C2)C(=O)N
Summary of the method: as §1

[4] = compound: CC1=NC(=CC=C1)C2=C(N=C(N2)C(C)(C)C)C3=CC4=NC=CN=C4C=C3
Summary of the method: as §1

Nexturastat A = compound: CCCCN(Cc1ccc(C(=O)NO)cc1)C(=O)Nc1ccccc1 [Nexturastat A]
Summary of the method: as §1

vemurafenib = compound: CCCS(=O)(=O)Nc1ccc(F)c(C(=O)c2c[nH]c3ncc(-c4ccc(Cl)cc4)cc23)c1F [vemurafenib]
Summary of the method: as §1

[5] = compound: CCCS(=O)(=O)Nc1ccc(F)c(C(=O)c2c[nH]c3ncc(Cl)cc23)c1F
Summary of the method: as §1

[6] = compound: CCCc1cc(C)[nH]c(=O)c1CNC(=O)c1cc(-c2ccnc(N3CCN(C)CC3)c2)cc2c1cnn2C(C)C
Summary of the method: as §1

givinostat = compound: CCN(CC)Cc1ccc2cc(COC(=O)Nc3ccc(C(=O)NO)cc3)ccc2c1 [givinostat]
Summary of the method: as §1

barasertib = compound: CCN(CCCOc1ccc2c(Nc3cc(CC(=O)Nc4cccc(F)c4)[nH]n3)ncnc2c1)CCOP(=O)(O)O [barasertib]
Summary of the method: as §1

[7] = compound: CC[C@@H]1C(=O)N(C)c2cnc(Nc3ccc(C(=O)NC4CCN(C)CC4)cc3OC)nc2N1C1CCCC1
Summary of the method: as §1

volasertib = compound: CC[C@@H]1C(=O)N(C)c2cnc(Nc3ccc(C(=O)N[C@H]4CC[C@H](N5CCN(CC6CC6)CC5)CC4)cc3OC)nc2N1C(C)C [volasertib]
Summary of the method: as §1

[8] = compound: CC[C@H](C)N1C=C(C2=C(C=C(C=C21)C3=CN=C(C=C3)N4CCNCC4)C(=O)NCC5=C(C=C(NC5=O)C)C)C
Summary of the method: as §1

epoxomicin = compound: CC[C@H](C)[C@@H](C(=O)N[C@@H]([C@@H](C)O)C(=O)N[C@@H](CC(C)C)C(=O)[C@]1(CO1)C)NC(=O)[C@H]([C@@H](C)CC)N(C)C(=O)C [epoxomicin]
Summary of the method: as §1

[9] = compound: CCn1c(C(=O)N(C2CC2)C2CC2)cc2c3c(ncn3C)c(Nc3cc(C)n(C)n3)nc21
Summary of the method: as §1

[10] = compound: CCn1cc(-c2ccnc3[nH]c(-c4cccc(CN(C)C)c4)cc23)c(-c2ccc(NC(=O)N(C)C)cc2)n1
Summary of the method: as §1

[11] = compound: CN(C)CC(=O)Nc1ccc2[nH]c(=O)c3ccccc3c2c1
Summary of the method: as §1

rosiglitazone = compound: CN(CCOC1=CC=C(C=C1)C[C@H]2C(=O)NC(=O)S2)C3=CC=CC=N3 (racemic) [rosiglitazone]
Summary of the method: as §1

[12] = compound: CN1C2=C(C3=C1C(=O)N(N=C3)CC4=CC(=CC=C4)N)SC(=C2)S(=O)C
Summary of the method: as §1

[13] = compound: CN1CCC(CNc2ccc3ncc(-c4cccc(OC(F)(F)F)c4)n3n2)CC1
Summary of the method: as §1

Chain of UniProt P68104 (P68104 whole entry, looked up): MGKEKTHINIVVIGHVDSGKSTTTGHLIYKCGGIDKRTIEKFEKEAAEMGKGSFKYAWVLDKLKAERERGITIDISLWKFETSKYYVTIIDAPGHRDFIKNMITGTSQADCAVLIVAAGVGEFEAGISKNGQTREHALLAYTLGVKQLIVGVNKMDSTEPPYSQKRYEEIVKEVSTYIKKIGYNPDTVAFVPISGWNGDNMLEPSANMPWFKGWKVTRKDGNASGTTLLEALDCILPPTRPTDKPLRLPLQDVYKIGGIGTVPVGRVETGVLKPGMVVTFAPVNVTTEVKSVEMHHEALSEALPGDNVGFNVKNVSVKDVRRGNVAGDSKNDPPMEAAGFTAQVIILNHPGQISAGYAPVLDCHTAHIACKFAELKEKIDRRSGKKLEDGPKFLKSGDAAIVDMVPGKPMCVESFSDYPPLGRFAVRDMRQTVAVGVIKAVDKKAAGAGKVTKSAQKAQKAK
Chain of UniProt Q8IYI6 (Q8IYI6 whole entry, looked up): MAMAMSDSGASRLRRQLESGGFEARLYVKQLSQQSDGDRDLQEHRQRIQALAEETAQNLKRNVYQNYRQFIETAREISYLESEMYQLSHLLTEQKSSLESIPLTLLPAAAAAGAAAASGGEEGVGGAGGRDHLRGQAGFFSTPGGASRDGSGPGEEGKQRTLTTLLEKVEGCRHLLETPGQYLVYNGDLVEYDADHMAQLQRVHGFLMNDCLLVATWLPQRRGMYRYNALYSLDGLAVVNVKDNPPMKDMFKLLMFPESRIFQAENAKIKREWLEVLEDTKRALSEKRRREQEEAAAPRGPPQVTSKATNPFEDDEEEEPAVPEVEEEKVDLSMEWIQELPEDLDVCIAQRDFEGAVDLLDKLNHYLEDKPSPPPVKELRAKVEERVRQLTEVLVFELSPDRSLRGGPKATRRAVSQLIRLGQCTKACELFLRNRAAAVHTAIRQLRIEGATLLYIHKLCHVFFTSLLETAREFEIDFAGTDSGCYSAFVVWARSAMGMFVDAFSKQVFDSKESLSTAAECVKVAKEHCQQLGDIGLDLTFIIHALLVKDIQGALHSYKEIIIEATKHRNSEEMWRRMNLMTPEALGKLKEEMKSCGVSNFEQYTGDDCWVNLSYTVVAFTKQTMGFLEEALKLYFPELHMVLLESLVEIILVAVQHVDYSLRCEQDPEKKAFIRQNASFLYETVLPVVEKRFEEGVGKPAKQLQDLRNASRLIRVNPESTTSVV
Chain of UniProt P98173 (P98173 whole entry, looked up): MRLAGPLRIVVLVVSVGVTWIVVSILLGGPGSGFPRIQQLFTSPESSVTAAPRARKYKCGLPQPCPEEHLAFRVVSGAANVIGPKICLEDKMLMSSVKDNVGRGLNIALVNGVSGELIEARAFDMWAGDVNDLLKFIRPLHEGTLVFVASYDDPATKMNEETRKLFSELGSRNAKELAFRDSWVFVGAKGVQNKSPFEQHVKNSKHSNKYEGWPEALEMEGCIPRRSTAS
Chain of UniProt Q6IAN0 (Q6IAN0 whole entry, looked up): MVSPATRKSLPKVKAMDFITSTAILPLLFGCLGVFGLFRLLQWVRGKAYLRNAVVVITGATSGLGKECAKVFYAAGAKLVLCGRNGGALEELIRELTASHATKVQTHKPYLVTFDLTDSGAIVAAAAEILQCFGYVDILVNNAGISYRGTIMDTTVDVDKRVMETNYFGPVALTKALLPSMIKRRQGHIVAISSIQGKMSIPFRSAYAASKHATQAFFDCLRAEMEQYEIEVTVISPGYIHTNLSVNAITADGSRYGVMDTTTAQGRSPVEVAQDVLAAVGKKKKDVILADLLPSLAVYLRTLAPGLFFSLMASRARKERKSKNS
Chain of UniProt Q9NV70 (Q9NV70 whole entry, looked up): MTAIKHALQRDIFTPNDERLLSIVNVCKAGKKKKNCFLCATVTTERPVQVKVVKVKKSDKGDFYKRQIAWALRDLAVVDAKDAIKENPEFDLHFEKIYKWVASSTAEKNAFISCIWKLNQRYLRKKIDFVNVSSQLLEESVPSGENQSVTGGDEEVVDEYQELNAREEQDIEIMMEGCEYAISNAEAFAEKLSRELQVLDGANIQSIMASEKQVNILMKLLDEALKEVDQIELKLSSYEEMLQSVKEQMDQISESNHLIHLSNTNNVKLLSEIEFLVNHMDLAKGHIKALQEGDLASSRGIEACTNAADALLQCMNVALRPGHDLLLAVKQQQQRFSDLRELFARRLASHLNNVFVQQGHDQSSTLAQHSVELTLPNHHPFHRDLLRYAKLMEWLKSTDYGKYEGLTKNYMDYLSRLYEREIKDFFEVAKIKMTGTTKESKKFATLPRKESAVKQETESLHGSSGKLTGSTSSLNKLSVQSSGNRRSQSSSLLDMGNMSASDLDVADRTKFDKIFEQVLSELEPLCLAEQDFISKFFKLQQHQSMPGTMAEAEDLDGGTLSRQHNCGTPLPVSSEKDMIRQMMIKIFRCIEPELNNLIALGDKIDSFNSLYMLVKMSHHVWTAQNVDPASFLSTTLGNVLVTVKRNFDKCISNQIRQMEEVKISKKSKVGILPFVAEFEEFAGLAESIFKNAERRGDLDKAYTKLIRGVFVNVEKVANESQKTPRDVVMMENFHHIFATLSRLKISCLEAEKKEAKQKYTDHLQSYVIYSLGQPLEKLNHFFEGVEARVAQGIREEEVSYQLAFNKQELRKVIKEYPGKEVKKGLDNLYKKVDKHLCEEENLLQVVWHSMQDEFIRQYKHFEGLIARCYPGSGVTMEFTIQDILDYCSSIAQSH
Chain of UniProt Q13409 (Q13409 whole entry, looked up): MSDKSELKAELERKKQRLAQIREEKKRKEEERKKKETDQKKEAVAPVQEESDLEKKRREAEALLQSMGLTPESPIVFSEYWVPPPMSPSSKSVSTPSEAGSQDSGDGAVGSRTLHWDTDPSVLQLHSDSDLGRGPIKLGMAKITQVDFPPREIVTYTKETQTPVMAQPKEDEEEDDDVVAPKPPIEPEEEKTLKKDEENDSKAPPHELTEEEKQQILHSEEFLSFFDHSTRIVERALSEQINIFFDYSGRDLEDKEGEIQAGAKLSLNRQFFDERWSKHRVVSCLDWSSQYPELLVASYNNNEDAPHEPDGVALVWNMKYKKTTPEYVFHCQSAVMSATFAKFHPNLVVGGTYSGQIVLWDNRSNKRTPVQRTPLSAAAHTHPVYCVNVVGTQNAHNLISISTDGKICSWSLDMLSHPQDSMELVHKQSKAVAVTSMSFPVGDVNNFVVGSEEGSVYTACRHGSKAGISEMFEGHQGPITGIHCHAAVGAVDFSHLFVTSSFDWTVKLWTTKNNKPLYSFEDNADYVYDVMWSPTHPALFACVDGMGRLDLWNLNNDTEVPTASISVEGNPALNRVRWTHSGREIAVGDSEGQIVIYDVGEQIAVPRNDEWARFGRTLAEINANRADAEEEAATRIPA
Chain of UniProt P29692 (P29692 whole entry, looked up): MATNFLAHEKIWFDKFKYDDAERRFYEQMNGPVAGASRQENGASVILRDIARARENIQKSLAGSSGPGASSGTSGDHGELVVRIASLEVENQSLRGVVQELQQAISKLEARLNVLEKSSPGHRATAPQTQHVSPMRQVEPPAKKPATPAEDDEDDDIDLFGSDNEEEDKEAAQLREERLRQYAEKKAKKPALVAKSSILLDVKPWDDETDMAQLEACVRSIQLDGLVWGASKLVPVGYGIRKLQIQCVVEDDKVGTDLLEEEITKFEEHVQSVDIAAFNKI
Chain of UniProt Q14203 (Q14203 whole entry, looked up): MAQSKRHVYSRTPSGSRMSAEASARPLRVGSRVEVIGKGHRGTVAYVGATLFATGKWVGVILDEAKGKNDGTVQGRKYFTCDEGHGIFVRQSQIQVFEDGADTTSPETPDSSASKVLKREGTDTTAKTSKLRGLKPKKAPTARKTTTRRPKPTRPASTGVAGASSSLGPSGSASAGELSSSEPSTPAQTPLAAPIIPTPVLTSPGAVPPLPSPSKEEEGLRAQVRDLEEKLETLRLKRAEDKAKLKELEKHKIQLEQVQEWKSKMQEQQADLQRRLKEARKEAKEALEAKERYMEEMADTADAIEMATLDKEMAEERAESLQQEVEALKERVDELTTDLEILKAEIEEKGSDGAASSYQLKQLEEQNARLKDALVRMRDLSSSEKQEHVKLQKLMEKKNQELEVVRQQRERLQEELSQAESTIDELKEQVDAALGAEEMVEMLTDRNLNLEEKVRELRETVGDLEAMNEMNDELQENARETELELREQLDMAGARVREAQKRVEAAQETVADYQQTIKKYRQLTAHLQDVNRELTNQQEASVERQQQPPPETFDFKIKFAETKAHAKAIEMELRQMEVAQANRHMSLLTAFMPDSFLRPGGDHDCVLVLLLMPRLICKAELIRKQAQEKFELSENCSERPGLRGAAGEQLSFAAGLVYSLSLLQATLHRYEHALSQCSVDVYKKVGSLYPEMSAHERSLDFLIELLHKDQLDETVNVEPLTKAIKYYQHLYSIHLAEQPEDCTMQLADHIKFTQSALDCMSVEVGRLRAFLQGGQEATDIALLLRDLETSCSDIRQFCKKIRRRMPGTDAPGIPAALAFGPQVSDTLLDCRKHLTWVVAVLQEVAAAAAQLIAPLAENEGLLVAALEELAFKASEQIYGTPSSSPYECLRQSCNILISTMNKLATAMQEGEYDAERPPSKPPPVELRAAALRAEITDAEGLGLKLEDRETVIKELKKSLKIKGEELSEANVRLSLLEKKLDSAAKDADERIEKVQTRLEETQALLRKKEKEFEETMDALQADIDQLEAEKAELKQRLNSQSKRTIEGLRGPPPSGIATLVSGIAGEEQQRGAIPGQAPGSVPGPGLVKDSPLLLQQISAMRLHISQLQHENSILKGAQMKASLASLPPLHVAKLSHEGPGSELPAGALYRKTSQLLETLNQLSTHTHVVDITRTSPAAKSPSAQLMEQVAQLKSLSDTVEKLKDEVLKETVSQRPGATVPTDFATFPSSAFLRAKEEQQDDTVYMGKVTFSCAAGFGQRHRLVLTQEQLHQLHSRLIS

| Target | log2 fold change [1] | log2 fold change [2] | log2 fold change [3] | log2 fold change [4] | log2 fold change (Nexturastat A) | log2 fold change (vemurafenib) | log2 fold change [5] | log2 fold change [6] | log2 fold change (givinostat) | log2 fold change (barasertib) | log2 fold change [7] | log2 fold change (volasertib) | log2 fold change [8] | log2 fold change (epoxomicin) | log2 fold change [9] | log2 fold change [10] | log2 fold change [11] | log2 fold change (rosiglitazone) | log2 fold change [12] | log2 fold change [13] |
| --- | --- | --- | --- | --- | --- | --- | --- | --- | --- | --- | --- | --- | --- | --- | --- | --- | --- | --- | --- | --- |
| DHRS7B (UniProt Q6IAN0) | -0.008 | -0.066 | -0.049 | -0.001 | 0.003 | 0.066 | 0.06 | 0.04 | -0.029 | -0.004 | -0.079 | -0.147 | -0.043 | -0.106 | 0.004 | 0.059 | -0.002 | 0.021 | -0.122 | 0.538 (active) |
| EXOC1 (UniProt Q9NV70) | -0.026 | -0.01 | 0.019 | 0.027 | 0.115 | -0.023 | 0.028 | 0.08 | 0.07 | 0.082 | -0.219 | -0.44 | 0.077 | -0.012 | -0.081 | 0.023 | 0.084 | 0.115 | 0.1 | -0.319 |
| EXOC8 (UniProt Q8IYI6) | 0.035 | -0.085 | 0.037 | 0.016 | -0.087 | 0.048 | 0.01 | -0.091 | 0.028 | 0.048 | -0.212 | -0.367 (active) | 0.045 | -0.004 | -0.088 | 0.003 | 0.073 | 0.05 | 0.009 | -0.295 (active) |
| DCTN1 isoform 4 (UniProt Q14203) | 0.022 | -0.017 | 0.015 | -0.039 | 0.116 | -0.015 | 0.019 | 0.102 | 0.104 | 0.033 | 0.01 | -0.1 | 0.078 | 0.02 | -0.157 | -0.024 | 0.052 | 0.086 | 0.149 | -0.096 |
| DDX4 (UniProt Q9NQI0) | -0.451 | 0.035 | -0.328 | -0.336 | 0.263 | -0.569 | -0.447 | 0.327 | 0.271 | -0.094 | 0.139 | -0.006 | 0.067 | -0.113 | -0.223 | 0.047 | -0.414 | 0.097 | 0.025 | -0.844 |
| FAM3A (UniProt P98173) | -0.022 | 0.012 | -0.005 | 0.003 | -0.304 (active) | 0.015 | 0.013 | -0.031 | -0.001 | 0.014 | 0.024 | -0.11 | -0.02 | 0.029 | 0.085 | 0.066 | 0.019 | 0.101 | -0.023 | -0.128 |
| EEF1D isoform 2 (UniProt P29692) | 0.039 | -0.034 | -0.012 | -0.003 | 0.029 | -0.044 | 0.049 | -0.004 | 0.038 | 0.02 | -0.089 | -0.336 (active) | -0.001 | 0.008 | -0.031 | 0.05 | -0.022 | 0.019 | 0.015 | -0.039 |
| DYNC1I2 isoform 2 (UniProt Q13409) | 0.006 | -0.054 | -0.179 | 0.061 | 0.047 | – | 0.018 | 0.271 | 0.044 | 0.015 | 0.012 | 0.045 | – | -0.06 | 0.086 | – | – | -0.022 | – | – |
| EEF1A1 (UniProt P68104) | -0.069 | -0.068 | 0 | 0.052 | 0.086 | 0.031 | 0.022 | 0.089 | -0.044 | 0.052 | -0.19 | 0.098 | 0.131 | 0.148 | 0.021 | – | 0.165 | -0.326 | -0.121 | – |
